Read-outs that look alike come from different tables or passages of the source.

For eight molecules, potency estimated from few doses results are on record in article PMC11062922 (Nature Chemical Biology, 2023).

Set-up in all cases: species or system human, MV4-11 + K-562 + COLO205 + SK-N-BE2 + OVCAR-8
For one test, the system named is ATM. Conditions: read-out: apparent Kd; compound concentrations: 100 nM and 1000 nM (sheet 'Samples'), CATDS: 4.4938913040114402E-2; n = 1.
The next test concerns BCR. The settings on record: read-out: apparent Kd, n = 1.
A further test has as its system CAMKK2. The settings on record: read-out: apparent Kd, n = 1.
A further test concerns CHEK1. The settings on record: read-out: apparent Kd, n = 1.
A further test has as its system EPHA4. Conditions: read-out: apparent Kd, n = 1.
Another test concerns EPHA5. Conditions: read-out: apparent Kd, n = 1.
A further test relates to EPHB2. The settings on record: read-out: apparent Kd, n = 1.
A further test concerns EPHB4. Conditions: read-out: apparent Kd, n = 1.
Another test relates to TNK1. Conditions: read-out: apparent Kd, n = 1.
The test system of a further test is TNK2. The settings on record: read-out: apparent Kd, n = 1.
The subject of a further test is PRKAG2. Conditions: read-out: apparent Kd; compound concentrations:100 nM and 1000 nM (sheet 'Samples'); n = 1.
The test system of another test is CDK16. Conditions: read-out: apparent Kd, compound concentrations: 100 nM and 1000 nM (sheet 'Samples'), n = 1.
Another test concerns CSNK1D. The settings on record: read-out: apparent Kd, compound concentrations: 100 nM and 1000 nM (sheet 'Samples'), n = 1.
A further test concerns MARK3. Conditions: read-out: apparent Kd, n = 1.
A further test has as its system STK4. The settings on record: read-out: apparent Kd; compound concentrations: 100 nM and 1000 nM (sheet 'Samples'), CATDS: 4.9368785940317003E-2; n = 1.
For another test, the system named is MAPK10. The settings on record: read-out: apparent Kd, n = 1.
A further test concerns MAPK9. The settings on record: read-out: apparent Kd, n = 1.
Another test deals with AURKA. Conditions: read-out: apparent Kd; compound concentrations: 100 nM and 1000 nM (sheet 'Samples'), CATDS: 7.5652675544933198E-2; n = 1.
In another test the test system is PRKACA. The settings on record: read-out: apparent Kd; compound concentrations:100 nM and 1000 nM (sheet 'Samples'); n = 1.
In a further test the test system is PRKACB. Conditions: read-out: apparent Kd; compound concentrations:100 nM and 1000 nM (sheet 'Samples'); n = 1.
Setting [1] is: compound concentrations:100 nM and 1000 nM (sheet 'Samples').

On to `Cc1ccccc1-n1ncc(C(=O)c2ccccc2)c1N` [RO1151248-000], for which the potency estimated from few doses in the test on ATM is 0.302 µM; in the test with BCR (compound concentrations: 100 nM and 1000 nM (sheet 'Samples'), CATDS: 2.0148747001584599E-2) it was 1.38 µM; with CAMKK2 (compound concentrations: 100 nM and 1000 nM (sheet 'Samples'), CATDS: 1.8448697661517601E-2), 1.79 µM; with CHEK1 (compound concentrations: 100 nM and 1000 nM (sheet 'Samples'), CATDS: 1.9023399407062401E-2), 1.63 µM; in the test with EPHA4 (compound concentrations: 100 nM and 1000 nM (sheet 'Samples'), CATDS: 2.34305639617714E-2) it was 0.955 µM; with EPHA5 (compound concentrations: 100 nM and 1000 nM (sheet 'Samples'), CATDS: 2.3755462861685599E-2), 0.926 µM. For the same molecule, the potency estimated from few doses was 0.64 µM in the test on EPHB2 (compound concentrations: 100 nM and 1000 nM (sheet 'Samples'), CATDS: 2.84737750154796E-2); 0.567 µM in the test with EPHB4 (compound concentrations: 100 nM and 1000 nM (sheet 'Samples'), CATDS: 3.0398268163298901E-2); 0.439 µM in the test on TNK1 (compound concentrations: 100 nM and 1000 nM (sheet 'Samples'), CATDS: 3.5283149780083803E-2); 0.443 µM in the test with TNK2 (compound concentrations: 100 nM and 1000 nM (sheet 'Samples'), CATDS: 3.5082928227748202E-2).
On to `CC(=O)N[C@@H](Cc1ccc(OP(=O)(O)O)cc1)C(=O)N[C@H]1CCC(=O)N2CCC[C@@H](C(=O)NCc3ccc(Cl)cc3)N2C1=O` [RO0325308-000], for which the potency estimated from few doses is 0.604 µM with BCR (setting [1]); 1.32 µM in the test with CAMKK2 (setting [1]); 1.95 µM with CHEK1 (setting [1]); 0.843 µM in the test with EPHA4 (setting [1]); 0.77 µM in the test on EPHA5 (setting [1]); 0.0563 µM in the test with EPHB2 (setting [1]). The potency estimated from few doses is 0.0599 µM with EPHB4 (setting [1]), 0.57 µM in the test on PRKAG2, 0.468 µM in the test with TNK1 (setting [1]) and 0.0517 µM with TNK2 (setting [1]).
As to `O=C(O)C(F)(F)F.O=C(O)C(F)(F)F.O=c1[nH]ccc2nc(N[C@@H]3CCCNC3)nc(Nc3ccc(S(=O)(=O)N4CCOCC4)cc3)c12.O=c1[nH]ccc2nc(N[C@@H]3CCCNC3)nc(Nc3ccc(S(=O)(=O)N4CCOCC4)cc3)c12` [GSK2177277A], the potency estimated from few doses with CDK16 (CATDS: 2.61766261640392E-2) is 0.032 µM; in the test with CHEK1 (compound concentrations: 100 nM and 1000 nM (sheet 'Samples'), CATDS: 1.19973934343878E-2), 0.166 µM; in the test on CSNK1D (CATDS: 1.4345830153399601E-2), 0.107 µM; in the test with EPHA5 (compound concentrations: 100 nM and 1000 nM (sheet 'Samples'), CATDS: 6.3188743096270596E-3), 1.69 µM; in the test with MARK3 (compound concentrations: 100 nM and 1000 nM (sheet 'Samples'), CATDS: 1.6672626063874801E-2) it was 0.0764 µM; with STK4 it was 0.0117 µM.
In the case of `CCN(CC)Cc1ccc(Nc2nccc(-c3cnn4ncccc34)n2)cc1` [GW780056X], the potency estimated from few doses in the test on CDK16 (CATDS: 4.3242463436831802E-2) was 0.196 µM; in the test with CSNK1D (CATDS: 9.4015783065552402E-2), 0.0478 µM; with MAPK10 (compound concentrations: 100 nM and 1000 nM (sheet 'Samples'), CATDS: 3.1976328377255003E-2), 0.371 µM.
Take `c1cnn2ncc(-c3ccnc(Nc4ccc5c(c4)OCCO5)n3)c2c1` [GW806290X]: the potency estimated from few doses in the test on CDK16 (CATDS: 2.45493373786023E-2) is 0.989 µM; in the test with CSNK1D (CATDS: 2.68711493268559E-2), 0.761 µM; in the test with MAPK10 (compound concentrations: 100 nM and 1000 nM (sheet 'Samples'), CATDS: 2.29064571505532E-2), 1.23 µM; in the test on MAPK9 (compound concentrations: 100 nM and 1000 nM (sheet 'Samples'), CATDS: 2.34417692705663E-2), 1.14 µM.
Take `CN(c1ccc(NC(=O)NCCN2CCOCC2)cc1)c1ccnc(Nc2ccc(CS(C)(=O)=O)cc2)n1.Cl` [GW830365A]: the potency estimated from few doses was 0.444 µM in the test with AURKA; 0.792 µM in the test with TNK1 (compound concentrations: 100 nM and 1000 nM (sheet 'Samples'), CATDS: 5.9117233589801498E-2).
Consider `CCn1c(-c2nonc2N)nc2c(C#CC(C)(C)O)nc(O[C@@H](CN)c3ccccc3)cc21.O=C(O)C(F)(F)F` [GSK1007102B], for which the potency estimated from few doses with MARK3 (setting [1]) is 0.163 µM; with PRKACA, 0.0375 µM; in the test with PRKACB it was 0.0411 µM; in the test on PRKAG2 it was 0.121 µM.
In the case of `CS(=O)(=O)CCn1c(=O)c(Oc2ccc(F)cc2F)cc2cnc(NC3CCOCC3)nc21` [RO5027956-000], the potency estimated from few doses in the test on BCR (setting [1]) was 0.693 µM; in the test on CAMKK2 (setting [1]), 1.27 µM; in the test on CHEK1 (setting [1]) it was 1.5 µM; in the test on EPHA4 (setting [1]), 0.896 µM; with EPHA5 (setting [1]), 0.751 µM; in the test on EPHB2 (setting [1]), 0.72 µM. Also, the potency estimated from few doses with EPHB4 (setting [1]) was 0.519 µM; with MAPK10 (setting [1]), 0.127 µM; in the test on MAPK9 (setting [1]), 0.494 µM; in the test on PRKACA, 2.09 µM; with PRKACB it was 0.977 µM; with PRKAG2 it was 0.497 µM. The results for the potency estimated from few doses in the test with TNK1 (setting [1]) and in the test with TNK2 (setting [1]) were 0.487 µM and 0.521 µM, respectively.
